Screening data as filed in PubChem BioAssay.
Compounds with a hit are over-represented: about 4% of the library has one in this group of screens.
D1 antagonist: human D1 dopamine receptor antagonism; P21728; HEK293 TREx D1 cells, calcium flux, dopamine EC80; hits give low values; activity change, negative = inhibition, % at 10 µM; 360,000 tested, 3.2% active; in the data active means activity change below about -30%
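Cells carrying a force-coupled, tetracycline-inducible human D1 receptor report calcium flux. Each well gets a 10 s baseline, compound with 180 s monitoring, then an EC80 dopamine stimulus with a second 180 s kinetic read.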
GRP78 ERSR act: induces the endoplasmic reticulum stress response in human glioma cells. AID 602332. U87-MG GRP78 promoter luciferase reporter, 16 h. 420,000 tested, 0.02% active. Potency, µM, most hits filed as activators; active means well fitted activation curve with a large enough effect; further: series mostly up to about 76 µM; nearly all actives have a fitted effect of over 35% in size
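ERSR induction read as luciferase luminescence (Bright-Glo, 10 min at room temperature) in stably transfected human U87-MG glioma cells exposed to compounds for 16 h, using GRP78 as sensor.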
D1 agonist: activates the human D1 dopamine receptor | P21728 | HEK293 T-REx D1 cells, calcium flux, agonist mode | activation, % at 2 µM | 360,000 tested, 1% active | AID 504660
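Tetracycline-induced HEK293 TREx D1 cells, force-coupled to calcium signalling, were dye-loaded with a no-wash calcium kit. Compound was pin-added after a 10 s baseline. Fluorescence was read kinetically at 1 cycle/s for 180 s, with calcium rises flagged as agonism.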
TRHR ag: agonists of human TRH receptor | 360,000 tested, 0.18% active | activation, % at 2 µM | TRHR cells, calcium flux fluo-8, FDSS agonist mode
Target sequence (P34981 whole entry, looked up): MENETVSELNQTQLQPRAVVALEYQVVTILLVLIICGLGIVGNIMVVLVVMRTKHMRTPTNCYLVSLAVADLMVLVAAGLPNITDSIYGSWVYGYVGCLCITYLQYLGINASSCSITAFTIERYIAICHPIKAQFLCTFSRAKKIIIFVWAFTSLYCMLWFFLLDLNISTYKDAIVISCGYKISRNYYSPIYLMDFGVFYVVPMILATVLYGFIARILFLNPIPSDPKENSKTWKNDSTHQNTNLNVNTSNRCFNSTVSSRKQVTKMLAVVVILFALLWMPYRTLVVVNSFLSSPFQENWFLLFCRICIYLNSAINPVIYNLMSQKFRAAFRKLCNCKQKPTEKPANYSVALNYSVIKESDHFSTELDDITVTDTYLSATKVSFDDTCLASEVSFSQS
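Agonist-mode FDSS calcium read (Ex 480/Em 530, 1 s cycles) in 1536-well TRHR cells with fluo-8 dye, after 10-cycle baseline and 23 nL compound addition; TRH at EC20 (10 nM final) added afterwards for the enhancer phase.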
TRHR enhancer: TRH receptor (human) allosteric enhancement | 360,000 tested, 0.66% active | AID 493056 | enhancement, % at 2 µM | TRHR cells, fluo-8 calcium fluorescence, EC20 TRH enhancement; in the data active means enhancement above about 30%
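TRHR-expressing cells loaded with fluo-8 calcium dye were read kinetically (ex 480/em 530) during compound addition, then stimulated with an EC20 of TRH (10 nM final). Enhancement of the Gq-mediated intracellular calcium response was scored.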
D1 PAM: enhances dopamine response at the human D1 receptor | 360,000 tested, 0.036% active | AID 504651 | P21728 | HEK293 TREx D1 cells, calcium flux, dopamine EC20 potentiation | potentiation, % at 10 µM; in the data active means potentiation above about 30%
Hits are given with their value; 0 = inactive; - = not tested or not shown. Unless noted, no stated cut-off is given here; in the data, active means activation above about 30%; inactive means the rest.

SMILES	D1 antagonist	GRP78 ERSR act	D1 agonist	TRHR ag	TRHR enhancer	D1 PAM
C=CCc1ccc(OCC(O)CN2CCC(Cc3ccccc3)CC2)c(OC)c1 (stereo unspecified)	0	0	0	0	0	0
CC(C)NC(=O)C1CCCN(S(=O)(=O)c2cccc3nonc23)C1 (stereo unspecified)	0	0	0	0	0	0
O=C(Nc1ccc(Cl)cn1)c1ccc2[nH]c(=O)c(=O)[nH]c2c1	-30	0	0	0	0	0
CCOc1ccc(OCc2ccc(C(=O)N(CC)CC)cc2)cc1	-42	0	0	0	0	0
Cc1cccc2sc(N(CCN(C)C)C(=O)c3ccc4c(c3)OCCO4)nc12	0	0	0	0	0	0
FC(F)Sc1ccc(NC(=S)NC2CCCC2)cc1	-34.2	0	0	0	0	0
COc1ccc(CNC(=O)c2ccc(Cl)c(NC3=NC4CS(=O)(=O)CC4S3)c2)cc1 (stereo unspecified)	0	0	0	0	0	0
COc1cccc(CNC(=O)CN2CCC(c3nc4ccc(C)cc4[nH]3)CC2)c1	-37.7	0	0	0	0	0
Cc1cccc(Cn2nnc(C(=O)Nc3cc(C)ccc3C)c2N)c1	0	0	0	0	0	0
COc1ccccc1N1CCN(CCCC(=O)c2ccc(F)cc2)CC1	-80.0	0	0	0	0	0
CCOC(=O)C1(CCCc2ccccc2)CCN(S(C)(=O)=O)CC1	0	0	0	0	0	0
CCc1c(C)c2ccc(O)c(CN3CCN(c4ccccc4)CC3)c2oc1=O	0	-	0	0	0	0
COc1ccc(-c2cc3nc(C)c(CCC(=O)Nc4cccc(C(F)(F)F)c4)c(C)n3n2)c(OC)c1	0	0	0	0	32.0	0
O=C1N/C(=N/O)S/C1=C/c1cccnc1	0	0	0	0	0	0
CCOC(=O)N1CCN(c2cc(C)c(C(C)=O)cc2F)CC1	-41.6	0	0	0	0	0
COCCCN1CN=C(Nc2nc3ccccc3o2)NC1	0	0	0	0	0	0
O=C(Cn1c(=O)oc2ccccc21)Nc1nnc(N2CCCCCC2)s1	0	0	0	0	30	0
COc1cc(-c2n[nH]c(=S)n2-c2ccc(Br)cc2)cc(OC)c1OC	0	0	0	0	0	0
O=C(CSc1n[nH]c(-c2ccccn2)n1)Nc1ccccc1	0	0	0	0	0	0
Fc1ccc(-c2nc(Nc3cccc(C(F)(F)F)c3)nc3c2COc2ccccc2-3)cc1	0	0	0	0	0	0
OC(CNCCc1ccc(Cl)cc1)COc1cc(Cl)ccc1Cl (stereo unspecified)	0	0	35	0	0	0
Cc1ccc(C(=O)NCCCNc2ccccc2[N+](=O)[O-])cc1	-43.9	0	0	0	0	0
CNS(=O)(=O)c1cccc(C(=O)OCC(=O)c2c(N)n(C)c(=O)n(C)c2=O)c1	-32.4	0	0	0	0	0
COc1ccccc1NC(=O)CSc1nc2c(oc3ccccc32)c(=O)n1-c1ccc(C)cc1	-39	0	0	0	0	0
CCOC(=O)c1ccc(N2NC(=O)/C(=C/c3ccc(OC(=O)c4ccco4)c(OC)c3)C2=O)cc1	0	-	0	0	0	0
SMILES	D1 antagonist	GRP78 ERSR act	D1 agonist	TRHR ag	TRHR enhancer	D1 PAM
Cc1sc2nc(C)n(/N=C/c3ccc(O)cc3O)c(=O)c2c1C	-84	0	0	0	0	0
CC12CCC=CC1C(c1ccc(/C=C/c3ccccc3)cc1F)N(Cc1ccccc1)C2=O (stereo unspecified)	-	0	-	-	-	-
COc1ccc([N+](=O)[O-])cc1NC(=O)CCS(=O)(=O)c1ccc(Br)cc1	-33	0	0	0	0	0
CC1(c2ccccc2)NC(=O)N(CC(=O)NNC(=O)c2ccccc2)C1=O (stereo unspecified)	-43.0	0	0	0	0	0
O=C(c1ccco1)N1N=C(C2CCCCC2)CC1(O)C(F)(F)F (stereo unspecified)	-38.3	0	0	0	0	0
CCOC(=O)c1c(C)[nH]c(C(=O)CN2C(=O)NC(C)(c3ccc(C)cc3)C2=O)c1C (stereo unspecified)	0	0	54	0	0	0
COC(=O)C1=C(C)OC(N)=C(C#N)C1c1ccccc1F (stereo unspecified)	0	0	0	0	0	0
CCc1ccc(-n2c(=O)c3cccnc3n2CC(=O)NCc2ccccc2)cc1	0	0	0	0	0	0
CN(C(=S)Nc1ccc(Oc2ccccc2)cc1)C1CCCCC1	-33	0	0	0	0	0
Cc1cc2c(c(-c3nc4ccccc4s3)c1)OC(CNC(=O)c1occc1C)C2 (stereo unspecified)	-	0	-	-	-	-
S=C(NCCCN1CCOCC1)N1CCN(c2nc(-c3ccccc3)cs2)CC1	0	0	87.8	0	0	0
